Source: article PMC13494018
A number with no mark means an inactive call. The rule behind the calls is not given here.

Target: VTCN1, Q7Z7D3
Sequence (Q7Z7D3 whole entry): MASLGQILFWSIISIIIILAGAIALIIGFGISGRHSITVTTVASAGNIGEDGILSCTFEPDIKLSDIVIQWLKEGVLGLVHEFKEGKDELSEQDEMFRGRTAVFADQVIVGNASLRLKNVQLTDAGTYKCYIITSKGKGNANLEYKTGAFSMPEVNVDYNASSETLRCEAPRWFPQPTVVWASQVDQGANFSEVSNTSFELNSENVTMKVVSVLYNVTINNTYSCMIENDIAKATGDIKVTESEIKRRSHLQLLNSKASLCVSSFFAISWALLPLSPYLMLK

Binder | binding in a display sort
design_607_777643b9-bd23-49d1-80ae-2b1434974efa_321_dldesign_0_cycle1_af2pred (protein) SKIYEEKKKEIEEAAEKAKELAKKDPEKGRKYLKEKNKKFKEFVEKLKADPKTKADAEKILKEASKKSAEVYEVIAEEEQKKRRE | not found
design_607_777643b9-bd23-49d1-80ae-2b1434974efa_278_dldesign_0_cycle1_af2pred (protein) SSLTLEASKKSGEAYFLLNEAEFLAKKKGDEETAKKAEEARKKLKEKLDAAKTGAEKLAAALEGLKEAEKIYKEALE | not found
design_607_777643b9-bd23-49d1-80ae-2b1434974efa_139_dldesign_0_cycle1_af2pred (protein) NEEQKKLAEEAIEEIKRLQEKAFDAVGAGDIEEAKKYLEEMEKVAKETAAKVPPEYAKKVLEALEKAKKAVESAIKAAEENEK | not found
design_607_777643b9-bd23-49d1-80ae-2b1434974efa_640_dldesign_0_cycle1_af2pred (protein) AETEKKIKELEKKAHDAYQKAAEYYHDKNLKEAGDLYRKAAKLYAEAAKALAKGEEAPKAEEYEAKAKAYEEEAQKLKA | not found
design_607_777643b9-bd23-49d1-80ae-2b1434974efa_1990_dldesign_0_cycle1_af2pred (protein) MKEIIKLESESLRKLVRVAREVAEADPSLKPLAEEAILAAADNPEEGAKKVEELAKASLKVEGGEEYAKKLKEVAEKLKEVEEIYK | not found
design_607_777643b9-bd23-49d1-80ae-2b1434974efa_21_dldesign_0_cycle1_af2pred (protein) MEVEKLRKKAVEEAKKGGLGTPEEAREKRKKAEELLKEMKKAGATEEEVAKAATEAAEAYVEAKNEKYLKE | not found
design_607_777643b9-bd23-49d1-80ae-2b1434974efa_1902_dldesign_0_cycle1_af2pred (protein) DVEKVAKEAIEKLEEYGKRVPELAPEAKKAIERVKRRKEEGEKNPKFAPASIEAIKDTAENLKKKAEKLEKA | not found
design_607_777643b9-bd23-49d1-80ae-2b1434974efa_648_dldesign_0_cycle1_af2pred (protein) SEEERRRREEAYRELSEALREARELGKRLKEAGADPEVIKRLSELLAEISETLAELRAGLANEEEIERAKEAAREALELAREELERL | not found
design_607_777643b9-bd23-49d1-80ae-2b1434974efa_351_dldesign_0_cycle1_af2pred (protein) SEEEAKKLAEEAAKKAREAAEEAEKLAKEAEKIGNKKIANKLYAYAERLKNVAESVELHAGDKEYAEKGLEVTEKLRKKAKELYKEAK | not found
design_607_777643b9-bd23-49d1-80ae-2b1434974efa_1467_dldesign_0_cycle1_af2pred (protein) AEERAKKVIKEAEELRKEAIALAEKYKENPEVRKLAVEAAHYALLAISAAKAGVKFLPYAEEYLKKAKELYEKGKALAEALEKEKEEK | not found
design_607_777643b9-bd23-49d1-80ae-2b1434974efa_981_dldesign_0_cycle1_af2pred (protein) MAEEAKKKLEQAAKLMAIAYETLAAGERGLATPEELKEAAKKAEEAAKLAKEVGKVTPEKEYYEKAAKRAEKVAKRLKELAKKIEE | not found
design_607_777643b9-bd23-49d1-80ae-2b1434974efa_1231_dldesign_0_cycle1_af2pred (protein) AEEEKKKKEEEKKRTAENKALAYEEAARHAMEQGEKGSPEQRPAAVERAREFAKRAIEADPKKGAELLKEVEAFAAKWEEEA | not found
design_607_777643b9-bd23-49d1-80ae-2b1434974efa_1562_dldesign_0_cycle1_af2pred (protein) GKELLEKIKKLSEEAVFATADDPEKGKEKLEEAKKLVKEAEKLPEAPKAKEALEKAEKVSKSIIEDIEKAK | not found
design_607_777643b9-bd23-49d1-80ae-2b1434974efa_665_dldesign_0_cycle1_af2pred (protein) MKETEEEIKKIEEEAKELAEKGKEKSVEEFKKEMVKFIFSLADEGAHPEAISSAARIAKESYEKLKKKEEEEKK | not found
design_607_777643b9-bd23-49d1-80ae-2b1434974efa_1238_dldesign_0_cycle1_af2pred (protein) SLKEALLEEAKEAIKAAKAGDASKVAAETLEMRSAAEALAKDDEEAKKFAEKTRKALELLRKDPEKGLKYAEEVAKEIIKAIE | not found
design_607_777643b9-bd23-49d1-80ae-2b1434974efa_1995_dldesign_0_cycle1_af2pred (protein) EKEKELKEEVKEAGKRAEERVSRRAAKATNQQQKEATKALADNAIASIRKLAEEKGKETGKEEEFKKLAEEAEKKISAIVEAV | not found
design_607_777643b9-bd23-49d1-80ae-2b1434974efa_1383_dldesign_0_cycle1_af2pred (protein) DGEEFLKKLKERGELIKKKYPVAAEEITKITDEAVKVAQKGIEDPEKFEEYKKEATDLLHKAREIGAEKEVEAKL | not found
design_607_777643b9-bd23-49d1-80ae-2b1434974efa_1601_dldesign_0_cycle1_af2pred (protein) ASEEVKKQAEASSAAYREAKKVAKYVKANAADPKAAEIAKKANALIEEAMTGDAETAEKKTKEIAKLAKE | not found
design_607_777643b9-bd23-49d1-80ae-2b1434974efa_529_dldesign_0_cycle1_af2pred (protein) NLGEKASKATKVLVDAAKEIAKKAGEEAKAKAAAALVTLFSLFEDPEKAAKEAKALVPEKAKPIVEKAAKEADKLLN | not found

Binder | binding in a display sort
design_607_777643b9-bd23-49d1-80ae-2b1434974efa_1839_dldesign_0_cycle1_af2pred (protein) GMEAGKKALAEADKAGAAAIAAAKAGDVKAASAAAGEAYFYLAEAYVEFGPEADEEIKAKRQALLDALKKATAEAAA | not found
design_607_777643b9-bd23-49d1-80ae-2b1434974efa_649_dldesign_0_cycle1_af2pred (protein) DAAKAAAKAFAAGAIKLAEKLAKEYPEIAATMKEAIAAAKEAAKLADTDAAAGKAAASAANFTVLEAYAEAKA | not found
design_607_777643b9-bd23-49d1-80ae-2b1434974efa_37_dldesign_0_cycle1_af2pred (protein) SSNKETADAIRDAVKAAQEVGKLAKEKLSPEEAKAVADELNKAIFDLVDTAASEGVDGAKAAAADVKAKVEKLKKEIAAKAAAA | not found
design_607_777643b9-bd23-49d1-80ae-2b1434974efa_839_dldesign_0_cycle1_af2pred (protein) AAAAAKAQADAILADAKAKAAEALKKDPKTGAEEAAKIYRAAAAKLRALGAEVADDPEAVAYLSKVAAELYELAAEYASKAARL | not found
design_607_777643b9-bd23-49d1-80ae-2b1434974efa_280_dldesign_0_cycle1_af2pred (protein) GAEKEKAEKIAKEKLAEGKKLAEEAKKGTPEEAKKKRKEFLEELKKLAKEGTPYLAKLLAKVAAEVSEAFAEAYAEALRK | not found
design_606_b60ff77f-1541-4e5f-8260-46d5e5f6b85e_2343_dldesign_0_cycle1_af2pred (protein) DAEEHAKEAEKAIKEAKAYIEEAIKTGDSEKAHEARQKLAEAEYEAKKVYELDPEKGAKLLKKVEEVKKLLKELQK | not found
design_607_777643b9-bd23-49d1-80ae-2b1434974efa_1681_dldesign_0_cycle1_af2pred (protein) HMTPEQIAAAKATAAAAAALAANAATTTQAQITAVMDAAAAAMPEFADTFATLRATMLANYADKAGVAKGLAAVARMLAASAKAAE | not found
design_607_777643b9-bd23-49d1-80ae-2b1434974efa_1959_dldesign_0_cycle1_af2pred (protein) MEKAEEYLEEAKKALEKAEEYIAKAAADPANRAAYAAKAAQYAQEARILADGLELVDPSMKPEAEELRERARELIKKLAAVL | not found
design_607_777643b9-bd23-49d1-80ae-2b1434974efa_1377_dldesign_0_cycle1_af2pred (protein) AEVAALVKKASEAMGEARFNANAAEKIPEEAEEYAKKAEEAIKAFRDALAQIRALAAEASPETLAAADRAEARLKELEKKVKEALKK | not found
design_607_777643b9-bd23-49d1-80ae-2b1434974efa_1637_dldesign_0_cycle1_af2pred (protein) MEKDEALVERAFEAGGELFEKYPEGSKIASAMIRAATIARKDPEAGLEYLRERGLELGEEVAEEATERFRKILEEL | not found
design_607_777643b9-bd23-49d1-80ae-2b1434974efa_1699_dldesign_0_cycle1_af2pred (protein) SEKVEEVAKKEAEKIKEVAKKYGIEEEGKKAVERLKKKAEEAKKWKKPEIGAESVKTYGEGALKSVEILGKKKAA | not found
design_607_777643b9-bd23-49d1-80ae-2b1434974efa_1961_dldesign_0_cycle1_af2pred (protein) SEEEAKKKAEKAAEEAKKLAKEGAKFPEKAEELTEKAKEIAKELAKAGFPKLGSEAAAAAHEAQAEANLKKR | not found
design_607_777643b9-bd23-49d1-80ae-2b1434974efa_1448_dldesign_0_cycle1_af2pred (protein) AAAEEARKAAITAAADTLAEADGDVYLAANELAKKVGPEAGKAILEKAKAARKEALAAIKEDPAAGAALAKRKGEEILKEAKELIEKA | not found
design_607_777643b9-bd23-49d1-80ae-2b1434974efa_1186_dldesign_0_cycle1_af2pred (protein) KEAEIKAEAQALIDAVRAAAAAAVALAADPAAARALLTAAIGKVLEGSKEAASLALPEAVAIAREAGAAAEAAHAAAA | not found
design_606_b60ff77f-1541-4e5f-8260-46d5e5f6b85e_2386_dldesign_0_cycle1_af2pred (protein) KEEEFEKLKQKAAQLILESYDALSKNIEEAKKYLKEALKAAEEAKKVDPEKGEEVLKKVEKTSKSILKSMELAKKA | not found
design_607_777643b9-bd23-49d1-80ae-2b1434974efa_1272_dldesign_0_cycle1_af2pred (protein) EEAFKEAGEKALEYAEKVLKLAKKEPEVLEKAEKGLELLKKGIETGDKDLLVKARSYFLQVASYASPEVAEVAEKAAEYIDEAYILLS | not found
design_607_777643b9-bd23-49d1-80ae-2b1434974efa_1068_dldesign_0_cycle1_af2pred (protein) MKKKASELMHEAYELAALAEAYPENAEEYYKKAKEYGEEAVKEAEKYDPEYGKKAKERAEKVTKRAKEAVEKYKKEK | not found
design_607_777643b9-bd23-49d1-80ae-2b1434974efa_1207_dldesign_0_cycle1_af2pred (protein) AVAEAAQYAQEARQYAAEAEYLGKKYGKKNKEIKKYAEKAKEAAKKAREAAKKGDLEAAKEYAKKAKELAEKAEELAKKEEE | not found
design_607_777643b9-bd23-49d1-80ae-2b1434974efa_1871_dldesign_0_cycle1_af2pred (protein) DMKEEAKKVAKEAKEVAKKVYELDPAKGSELSAKIHEAEALVKHPKFAEEGLKELKETLKKAKELLKKLE | not found
